Sampled rows, rich in hits. Any-hit rate of the full collection: about 1.7%.
GLP1R cytotox: cytotoxicity in counter-screen for GLP-1R inverse agonists | HEK293 cAMP-luciferase reporter cells, luminescence, 24 h | Potency, µM (doses to about 38.3 µM), inactives show top-dose activity change, negative = inhibition, usual class: inhibitors | actives 0.13% (n = 410,000) | AID 624418;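 further: loss of luciferase light is scored as toxicity; on the % scale 0 is the no-effect control and ±100 the full control effect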
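MLSMR compounds, 24 hr on cells at 37 deg C/5% CO2; luminescence after luciferase reagent (12 min RT). Inhibition counted as the undesired cytotoxic outcome.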
GLP1R ag: agonists of human GLP-1 receptor. HEK293 GLP-1R CRE-luciferase, luminescence, 4-6 h; cells express a hypersensitive GLP-1R form. actives 0.007% (n = 380,000). Potency, µM (series often up to 45.6 µM), for the others: at the top dose activation, most hits filed as activators. P43220; further: % of control where 0% means no effect
GLP-1R inv ag: inverse agonists of human GLP-1 receptor | Potency, µM (top dose mostly 38.3 µM), without a hit: at the top dose activity change, negative = inhibition, hits mostly inhibitors | AID 624417 | HEK293 GLP-1R CRE-luciferase, luminescence, 24 h; GLP-1R form is constitutively active | actives 1.6% (n = 410,000); further: on the % scale 0 is the no-effect control and ±100 the full control effect; nearly all actives have a fitted effect of over 55% in size
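Constitutively active GLP-1R drives a cAMP-responsive luciferase in stably transfected HEK293 cells; test compounds are added after overnight (12 h) attachment and left 24 hr, and signal loss in luminescence marks inhibition.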
PTHR1 ag: agonists of human PTHR1 parathyroid hormone receptor; Q03431; HEK293 GP2 PTHR1 cells, GloSensor cAMP luminescence, 1 h; Potency, µM (highest dose often 115 µM), inactives show top-dose activation, most hits filed as activators; actives 0.075% (n = 410,000); further: nearly all actives have a fitted effect of over 55% in size
Target sequence (Q03431 whole entry, looked up): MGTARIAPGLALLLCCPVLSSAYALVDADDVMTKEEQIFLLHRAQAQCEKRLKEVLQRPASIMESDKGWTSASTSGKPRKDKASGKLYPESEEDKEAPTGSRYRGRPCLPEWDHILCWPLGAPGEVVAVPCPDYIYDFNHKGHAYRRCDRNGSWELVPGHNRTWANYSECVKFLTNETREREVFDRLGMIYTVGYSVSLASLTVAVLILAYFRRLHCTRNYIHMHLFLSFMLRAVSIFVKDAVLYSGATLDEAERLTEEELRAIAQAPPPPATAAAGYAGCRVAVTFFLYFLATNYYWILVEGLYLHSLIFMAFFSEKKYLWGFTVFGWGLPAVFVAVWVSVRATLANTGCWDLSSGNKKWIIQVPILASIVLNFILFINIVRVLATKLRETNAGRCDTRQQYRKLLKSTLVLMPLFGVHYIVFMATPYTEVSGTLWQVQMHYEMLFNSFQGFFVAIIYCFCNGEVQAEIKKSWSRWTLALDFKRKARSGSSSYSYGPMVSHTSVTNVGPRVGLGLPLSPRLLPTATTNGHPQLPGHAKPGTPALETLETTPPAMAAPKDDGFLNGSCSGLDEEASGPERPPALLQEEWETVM
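HEK-293-derived GP2 cells expressing PTHR1 and a GloSensor cAMP reporter, 3,000/well, plated overnight, given luciferin plus IBMX (each 0.5 mM as added) for 1 h at 37 °C, then compound for 1 h at 37 °C. Luminescence was read after 15 min at room temperature.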
An asterisk follows results filed as active; i = inactive; ? = inconclusive; nt = not tested or not shown; [ ] = dose if it differs, or a comment. The call rests on the fitted dose curve; in most records, active means well fitted curve in the direction sought with a large enough effect; inconclusive means small, poorly fitted or top-dose-only effect, or another doubt; inactive means no such curve, though single readings can be large; an effect the other way counts as inactive or inconclusive. Potency means the concentration at half of the fitted maximal effect.

SMILES	GLP1R cytotox	GLP1R ag	GLP-1R inv ag	PTHR1 ag
CCO[C@H]1OC(C(=O)N2CCOCC2)=C[C@@H](c2ccc(C(F)(F)F)cc2)[C@@H]1CCCO	5%	7%	-5%	-2%
S=C(NCCc1ccccc1)NCC(c1ccco1)N1CCCCC1 (stereo unspecified)	-24%	23%	7.1µM*	i
CCCCNc1ncnc2c1nnn2C	3%	nt	9%	?
CCCCC(=O)OC1=C(C(=O)c2ccccc2)N(CC)S(=O)(=O)c2ccccc21	-25%	nt	?	i
CCc1cccc(C)c1NC(=S)NCCc1c(C)[nH]c2ccc(C)cc12	?	-5%	?	-73%
CC(=O)CCc1ccc(OCC(O)CNCCOc2ccc(C)cc2)cc1 (stereo unspecified)	4%	0%	?	i
CC(=O)Nc1ccc(NC(=O)Cn2cnc3c(cnn3C(C)(C)C)c2=O)cc1	-10%	28%	16%	7%[57.5 µM]
COC(=O)c1cc2oc3ccccc3c2n1Cc1ccccn1	-15%	13%	4.5µM*	-13%[57.5 µM]
O=C(Oc1cccc2cccnc12)c1cccc([N+](=O)[O-])c1	?	0%	?	2%
CCCN1C(=O)c2ccccc2NC1c1ccc(Cl)c(Cl)c1 (stereo unspecified)	-12%	3%	11µM*	-2%
CCc1c(CN2CCN(c3ccc(F)cc3)CC2)csc1C	-18%	nt	?	-18%
CCOc1ccc(NC(=O)CCCN2C(=S)NC(C)(C)CC2C)cc1 (stereo unspecified)	12%	7%	1%	i
Cc1ccc(CNC(=O)CSc2nnc(C)c3c(C)n(-c4ccccc4)nc23)cc1	-23%	nt	-20%	-16%
O=C(Nc1cc(S(=O)(=O)N2CCCCC2)ccc1Cl)c1ccccc1NS(=O)(=O)c1ccc(F)cc1	?	-11%	2.8µM*	i
CCn1c(=NC(=O)CSC(C)=O)sc2cc(F)ccc21	10%	-35%	-3%	-10%
Cc1cc(Cl)ccc1NC(=O)NC1CCN(S(=O)(=O)c2ccc(F)cc2)CC1	?	-5%	6.3µM*	-37%
Cc1cc(Cl)ccc1-n1c(CCC(=O)O)ccc1-c1cccs1	-1%	nt	?	i
O=C(Nc1ncccc1O)c1ccc2c(c1)OCCO2	-13%	-11%	6%	-37%
O=C(NCC(c1ccco1)N1CCCCC1)C(c1ccccc1)c1ccccc1 (stereo unspecified)	0%	5%	11µM*	-4%
COC(=O)c1nnn(CC(=O)Nc2cc(F)ccc2F)c1C(=O)OC	-8%	nt	16%	?
CCCOc1ccc(NC(=O)CC2C(=O)N(CC)C(=S)N2CCCN2CCN(Cc3ccccc3)CC2)cc1 (stereo unspecified)	?	-3%	7.1µM*	i
O=C(NCC(c1ccco1)N1CCCCC1)c1ccc(COc2ccc(Cl)cc2)cc1 (stereo unspecified)	-27%	12%	2.8µM*	-28%
Cc1oc(C(C)(C)C)cc1C(=O)NC1CCN(Cc2ccccc2)CC1	-29%	-1%	13µM*	-21%
CCN(CC)CC(=O)Nc1sc(C)cc1C(=O)c1ccc(C)cc1	-1%	2%	10µM*	-28%
Cc1ccccc1NC(=O)c1cc2c(-c3ccccc3)nn(-c3ccccc3)c2s1	1%	21%	-11%	-19%
SMILES	GLP1R cytotox	GLP1R ag	GLP-1R inv ag	PTHR1 ag
COc1ccc(CNC(=O)[C@]2(C)CCC[C@@]3(C)C4CC[C@@]5(C)C[C@]4(CCC32)CC5=O)cc1 (stereo partly specified)	-12%	-2%	10µM*	-47%
O=C(Cc1ccc(-c2ccccc2)cc1)NCCS(=O)(=O)N1CCN(c2cccc(Cl)c2)CC1	-3%	nt	10%	i
CCOc1ccc(C(=O)Nc2ccc(S(=O)(=O)N3CCCCC3c3cccnc3)cc2)cc1 (stereo unspecified)	-25%	nt	?	-42%
O=C(CCNC(=O)c1ccc(Cl)cc1)Nc1cccc(S(=O)(=O)N2CCCCCC2)c1	-12%	21%	13µM*	-9%
COc1ccccc1C=NN=C(NN=Cc1ccccc1OC)NN=Cc1ccccc1OC	5µM*	-7%	2.2µM*	i
COC(=O)[C@]12CCCCC=C1N(Cc1ccccc1)C(=O)[C@H](CC(=O)NCC13CC4CC(CC(C4)C1)C3)C2	-23%	-2%	10µM*	-10%
COc1ccc2c(c1)CCc1c(C(=O)N3CC4(C)CC3CC(C)(C)C4)noc1-2 (stereo unspecified)	-11%	2%	13µM*	i
C#CCC(Cc1cnc2nc(N)nc(N)c2n1)c1ccc(C(=O)N[C@@H](CCC(=O)O)C(=O)O)cc1 (stereo partly specified)	nt	6%	nt	nt
O=C1CC(SC(=Nc2ccccc2)Nc2ccccc2)C(=O)N1c1cccc(Cl)c1 (stereo unspecified)	?	-1%	5µM*	-11%[57.5 µM]
CCCn1nc(C(=O)N2CCc3ccccc32)c2ccccc2c1=O	-1%	17%	?	-32%
Cc1cccc(C)c1NC(=O)c1cn(-c2ccccc2)nc1-c1ccccc1	-14%	-1%	-1%	-8%
CCOC(=O)c1c(-c2ccccc2)oc2ccc(OCC)cc12	4%	32%	10µM*	i
Clc1ccc2c(c1)-n1cc(-c3ccccc3)nc1CO2	2%	4%	-22%	-13%
COc1ccc(-c2ccc(C(=O)Nc3cccc(C(F)(F)F)c3)c3occc23)c(C)c1	-5%	-1%	4.5µM*	-50%
Cc1cccc(C(O)(C(=O)NNc2ccc3ccccc3n2)c2cccc(C)c2)c1	-3%	-4%	4.5µM*	6%
COc1ccc(-c2csc(C(C)(O)c3cccc(OC)c3)n2)cc1 (stereo unspecified)	0%	4%	10µM*	-28%
CCC(CC)C(=O)N1CCN(c2ccccc2)CC1	10%	-2%	0%	i
Cc1ccc(NS(=O)(=O)c2ccc3[nH]c4c(c3c2)CCCCC4)cc1	?	nt	11µM*	i
CCN(CC)CCNc1ccc(CO)c2oc3cc(Cl)ccc3c(=O)c12	-16%	-3%	4.5µM*	i
c1ccc2c(c1)CCN(c1nc3cc4c(cc3s1)OCCO4)C2	-14%	-14%	7.1µM*	-42%
CCOc1ccc2oc(=O)cc(CN3CCN(c4cc(C)ccc4C)CC3)c2c1	10%	nt	3%	-9%
CCOc1ccc(-n2c(=O)c3c(C)c(C)sc3n(CC(=O)Nc3ccc(CC)cc3)c2=O)cc1	-7%	nt	-9%	6%
O=C(CCNS(=O)(=O)c1cccc2nonc12)Nc1ccc(F)cc1	-4%	0%	-17%	-5%
Cc1cccc2sc(N(Cc3cccnc3)C(=O)CCS(=O)(=O)c3ccccc3)nc12	7%	nt	-10%	-32%
COc1ccc(-c2cc3nc(C)c(CCC(=O)N4CCN(c5ccccc5F)CC4)c(C)n3n2)c(OC)c1	1%	-1%	5%	-31%
Cc1c(Cl)cccc1NC(c1ccc(F)cc1)c1nnc(-c2ccccc2)o1 (stereo unspecified)	25%	nt	8.9µM*	i
